± gives the standard deviation.
Tests used:
Assay in all cases: peptide microarray binding signal (635 nm), min-max normalized on array (fraction of array maximum); higher = stronger binding
Conditions in all cases: peptide region: H3 1-13
[1] = target: T1, HaloTag-ATRX ADD domain (163-292)
T1 chain: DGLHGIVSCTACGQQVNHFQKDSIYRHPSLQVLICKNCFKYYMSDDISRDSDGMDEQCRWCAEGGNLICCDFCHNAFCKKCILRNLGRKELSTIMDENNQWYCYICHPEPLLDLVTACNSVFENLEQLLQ
Experimental: (§1)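 Histone 13-mer peptides were synthesized as cellulose conjugates with a C-terminal 20-atom PEG linker and printed in triplicate on nitrocellulose. The sequence given is the unmodified backbone; PTMs (Kme1/2/3, Kac, Sph/Tph, Rme/Rme2a/Rme2s, Rcit) are listed in the label and the 'peptide modifications' condition. Slides were probed at 4 °C for 1 h with biotin-labelled (HQ)5-HaloTag reader fusions (ATRX-ADD, ING2-PHD) then streptavidin-Alexa647, or with rabbit histone antibodies then anti-rabbit Alexa647. The mean 635 nm signal of the triplicate spots was scaled 0-1 between the lowest and highest values on each array.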

[2] = target: HaloTag-ING2 PHD (mouse Ing2 200-280)
Experimental: as §1

[3] = target: anti-H3K4me3 antibody ab8580
Experimental: as §1

[4] = target: anti-H3K9me3 antibody ab8898
Experimental: as §1

[5] = peptide modifications: H3T3ph H3K4me2, binder concentration: 1:2,000 dilution
[6] = peptide modifications: H3T3ph H3K4me2, binder concentration: 1:10,000 dilution
[7] = peptide modifications: H3T6ph H3K9me2, binder concentration: 1:2,000 dilution
[8] = peptide modifications: H3T6ph H3K9me2, binder concentration: 1:10,000 dilution
[9] = peptide modifications: H3T3ph H3K4me3, binder concentration: 1:2,000 dilution
[10] = peptide modifications: H3T3ph H3K4me3, binder concentration: 1:10,000 dilution
[11] = peptide modifications: H3T3ph H3K9me2, binder concentration: 1:2,000 dilution
[12] = peptide modifications: H3T3ph H3K9me2, binder concentration: 1:10,000 dilution
[13] = peptide modifications: H3T6ph H3R8me2a, binder concentration: 1:2,000 dilution
[14] = peptide modifications: H3T6ph H3R8me2a, binder concentration: 1:10,000 dilution

B1: H3 1-13 A R Tph Kme2 Q T A R K S T G G (peptide)
chain: ARTKQTARKSTGG
For B1, the “peptide microarray binding signal” value ([1]; peptide modifications: H3T3ph H3K4me2, binder concentration: 50 nM) was 0.00555 ± 0.0001, the “peptide microarray binding signal” value ([1]; peptide modifications: H3T3ph H3K4me2, binder concentration: 500 nM) was 0.00891 ± 0.00073 and the “peptide microarray binding signal” value ([2]; peptide modifications: H3T3ph H3K4me2, binder concentration: 10 nM) was 0.0132 ± 0.0013. For the same binder, the “peptide microarray binding signal” value ([2]; peptide modifications: H3T3ph H3K4me2, binder concentration: 100 nM) was 0.0916 ± 0.0043, the “peptide microarray binding signal” value [3, 5] was 0.0195 ± 0.0045 and the “peptide microarray binding signal” value [3, 6] was 0.024 ± 0.0033. For the same binder, the “peptide microarray binding signal” value [4, 5] was 0.0022 ± 0.00054 and the “peptide microarray binding signal” value [4, 6] was 0.00185 ± 8e-05.

B2: H3 1-13 A R T K Q Tph A R Kme2 S T G G (peptide)
chain: ARTKQTARKSTGG
For B2, the “peptide microarray binding signal” value ([1]; peptide modifications: H3T6ph H3K9me2, binder concentration: 50 nM) was 0.00674 ± 3.8e-05, the “peptide microarray binding signal” value ([1]; peptide modifications: H3T6ph H3K9me2, binder concentration: 500 nM) was 0.0151 ± 0.00044 and the “peptide microarray binding signal” value ([2]; peptide modifications: H3T6ph H3K9me2, binder concentration: 10 nM) was 0.0226 ± 0.0028. The “peptide microarray binding signal” value ([2]; peptide modifications: H3T6ph H3K9me2, binder concentration: 100 nM) was 0.0292 ± 0.0053, the “peptide microarray binding signal” value [3, 7] was 0.00732 ± 0.0017 and the “peptide microarray binding signal” value [3, 8] was 0.0124 ± 0.0021. For the same binder, the “peptide microarray binding signal” value [4, 7] was 0.0419 ± 0.0095 and the “peptide microarray binding signal” value [4, 8] was 0.0174 ± 0.00085.

B3: H3 1-13 A R Tph Kme3 Q T A R K S T G G (peptide)
chain: ARTKQTARKSTGG
For B3, the “peptide microarray binding signal” value ([1]; peptide modifications: H3T3ph H3K4me3, binder concentration: 50 nM) was 0.00583 ± 0.0002, the “peptide microarray binding signal” value ([1]; peptide modifications: H3T3ph H3K4me3, binder concentration: 500 nM) was 0.0119 ± 0.00039 and the “peptide microarray binding signal” value ([2]; peptide modifications: H3T3ph H3K4me3, binder concentration: 10 nM) was 0.0508 ± 0.0034. The “peptide microarray binding signal” value ([2]; peptide modifications: H3T3ph H3K4me3, binder concentration: 100 nM) was 0.103 ± 0.049, the “peptide microarray binding signal” value [3, 9] was 0.277 ± 0.065 and the “peptide microarray binding signal” value [3, 10] was 0.724 ± 0.2. For the same binder, the “peptide microarray binding signal” value [4, 9] was 0.055 ± 0.0067 and the “peptide microarray binding signal” value [4, 10] was 0.017 ± 0.00063.

B4: H3 1-13 A R Tph K Q T A R Kme2 S T G G (peptide)
chain: ARTKQTARKSTGG
B4 was tested, and the “peptide microarray binding signal” value ([1]; peptide modifications: H3T3ph H3K9me2, binder concentration: 50 nM) was 0.0107 ± 0.00063, the “peptide microarray binding signal” value ([1]; peptide modifications: H3T3ph H3K9me2, binder concentration: 500 nM) was 0.0409 ± 0.02 and the “peptide microarray binding signal” value ([2]; peptide modifications: H3T3ph H3K9me2, binder concentration: 10 nM) was 0.0306 ± 0.0047. The “peptide microarray binding signal” value ([2]; peptide modifications: H3T3ph H3K9me2, binder concentration: 100 nM) was 0.0365 ± 0.018, the “peptide microarray binding signal” value [3, 11] was 0.0117 ± 0.0018 and the “peptide microarray binding signal” value [3, 12] was 0.0191 ± 0.0097. For the same binder, the “peptide microarray binding signal” value [4, 11] was 0.0295 ± 0.0016 and the “peptide microarray binding signal” value [4, 12] was 0.013 ± 0.0018.

B5: H3 1-13 A R T K Q Tph A Rme2a K S T G G (peptide)
chain: ARTKQTARKSTGG
In the case of B5, the “peptide microarray binding signal” value ([1]; peptide modifications: H3T6ph H3R8me2a, binder concentration: 50 nM) is reported as 0.00677 ± 0.00082, the “peptide microarray binding signal” value ([1]; peptide modifications: H3T6ph H3R8me2a, binder concentration: 500 nM) is reported as 0.0179 ± 0.002 and the “peptide microarray binding signal” value ([2]; peptide modifications: H3T6ph H3R8me2a, binder concentration: 10 nM) is reported as 0.00961 ± 0.00061. The “peptide microarray binding signal” value ([2]; peptide modifications: H3T6ph H3R8me2a, binder concentration: 100 nM) was 0.054 ± 0.0051, the “peptide microarray binding signal” value [3, 13] was 0.00166 ± 0.00015 and the “peptide microarray binding signal” value [3, 14] was 0.0012 ± 1.2e-05. For the same binder, the “peptide microarray binding signal” value [4, 13] was 0.00384 ± 0.00058 and the “peptide microarray binding signal” value [4, 14] was 0.00185 ± 6.1e-05.

Source: the supplement of paper PMC4022240
